Data from PubChem BioAssay AID1159580 (chemical genetic matrix, 2015).
The whole screen tested about 5,500 compounds, of which about 2,000 (36%) were called active. Another 18% or so got no clear call; they are omitted. Cut-off read from the data, not from the text of the source: active = normalized growth mostly below about 0.91 (no sharp cut-off); inconclusive = no clear call, values can overlap the other calls; inactive = mostly above about 0.92. The list shows a part of the results.

Assay: chemical genetic growth profiling, strain panel (AID 1159580);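 note: tested at 20 µM; growth read once vehicle control cultures reached saturation at 30 °C; 1 = growth at the plate median or of vehicle wells; lower values mean less growth of the strain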
Settings: S. cerevisiae deletion strains, growth OD
[1] = locus YGR078C, strain PAC10, hits give low values
[2] = locus YMR263W, strain SAP30, hits give low values
[3] = locus YNL128W, strain TEP1, hits give low values
[4] = locus YPL055C, strain LGE1, hits give low values
[5] = locus YPL241C, strain CIN2, hits give low values

Measured: normalized growth

N#CC(C#N)=CNc1cccc(N)n1
inactive: locus YAL013W, strain DEP1, hits give low values 0.995 | locus YBR229C, strain ROT2, hits give low values 1.01 | locus YCL061C, strain MRC1, hits give low values 1.04 | locus YDL101C, strain DUN1, hits give low values 1.05 | locus YDL134C, strain PPH21, hits give low values 1.01 | locus YDR150W, strain NUM1, hits give low values 1.07 | locus YEL061C, strain CIN8, hits give low values 1 | [1] 1.02 | locus YGR229C, strain SMI1, hits give low values 1.02 | locus YHR030C, strain SLT2, hits give low values 1.05 | locus YHR087W, strain rtc3, hits give low values 0.968 | locus YJR043C, strain POL32, hits give low values 1.03 | locus YJR075W, strain HOC1, hits give low values 1.05 | locus YLR039C, strain RIC1, hits give low values 1.05 | locus YLR058C, strain SHM2 (second series), hits give low values 0.992 | locus YLR085C, strain ARP6, hits give low values 1.03 | locus YLR262C, strain YPT6, hits give low values 1 | locus YML094W, strain GIM5, hits give low values 0.991 | locus YMR219W, strain ESC1, hits give low values 1 | [2] 1.05 | [3] 1 | locus YNL153C, strain GIM3, hits give low values 1.02 | locus YNL298W, strain CLA4 (second series), hits give low values 1.01 | locus YNL322C, strain KRE1, hits give low values 1.01 | locus YNR030W, strain Alg12, hits give low values 1 | [4] 0.996 | [5] 1 | locus YPR135W, strain CTF4, hits give low values 1.07

CC(N)C1CCC(C(=O)Nc2ccncc2)CC1 (configuration not stated)
inactive: locus YAL040C, strain CLN3, hits give low values 0.989 | locus YCL061C, strain MRC1 (second series), hits give low values 1 | locus YDR363W, strain ESC2, hits give low values 0.985 | locus YER002W, strain NOP16, hits give low values 0.987 | [1] 1.02 | [2] 1 | locus YMR307W, strain GAS1, hits give low values 1.02 | [3] 1.01 | locus YNL175C, strain NOP13, hits give low values 0.992 | locus YNL197C, strain WHI3, hits give low values 0.99 | locus YNL224C, strain SQS1, hits give low values 0.993 | locus YOR083W, strain WHI5 (second series), hits give low values 1.05 | [4] 0.987 | [5] 0.996
